Screens as filed in PubChem BioAssay.
Sampled rows, rich in hits. Any-hit rate of the full collection: about 2.5%.
FXN GAA850 act = FXN promoter activators, primary screen, cell-based, luciferase luminescence, HEK293 lucGAA850; HEK293 lucGAA850 FXN promoter luciferase reporter, 24 h; percent of 10 µM SAHA response; activation, % at 6 µM; 360,000 tested, 0.56% active;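 active means activation above the average of all compounds screened plus 3 SD, cutoff fixed separately per campaign, cut at about 7.5% in these data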;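 further: 0% = DMSO wells and 100% = 10 µM SAHA wells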
EWS-Fli block = EWS/Fli-driven NR0B1 reporter inhibitors, primary screen, A673 cells, NR0B1 luciferase, luminescence, MLPCN library. viability-normalised. inhibition, % at 12.6 µM. 350,000 tested, 0.67% active. AID 651661, 2012;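 active means mean inhibition of at least 50% after viability correction, with every replicate also passing that limit; inconclusive means mean reaches 50% but only one of two replicates passes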;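 further: firefly luciferase signal divided by Alamar Blue viability fluorescence both relative to DMSO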
F508del corr = F508del CFTR correction, initial screen, CFBE line, single point; CFBE cells, YFP halide quenching; stimulated with forskolin plus potentiator P3; % fluorescence drop versus neutral controls; activity (quench increase), % at 7.58 µM; 350,000 tested, 0.36% active; AID 720511, 2013;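 active means mean added fluorescence quench of at least 8% versus neutral control, with both replicates also reaching 8%; inconclusive means only one of the mean or replicate conditions met; inactive means mean below 8% and not both replicates reaching 8%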;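 further: cells transiently co-express mutant CFTR-F508del with the halide-sensitive YFP; corrector assay measuring rescue of mutant channel to the surface after 24 h compound exposure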
Env fusion inh = inhibitors of HIV-1 Env-driven cell-cell fusion, primary screen, HeLa-JRFL effector, CEM21 target cells, luciferase. inhibition, % at 12.3 µM. 360,000 tested, 1.1% active. AID 651610, 2012;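 active means mean replicate inhibition score of at least 50 and every replicate individually at or above 50; inconclusive means only one of the two criteria met; inactive means mean below 50 and not all replicates reaching 50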;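 further: 0% = plate neutral controls and 100% = maraviroc near 300 nM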
PAX8 reporter = inhibitors of PAX8-driven TPO luciferase reporter, primary screen, RMG-I cells, single concentration | SteadyGlo, 24 h | inhibition, % at 12.6 µM | 360,000 tested, 1.2% active;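 active means mean replicate inhibition at least 60% with every replicate also reaching 60%; inconclusive means only one of the two criteria is met; inactive means mean below 60% and not all replicates reaching 60%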;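 further: luciferase light reporting Pax8 driven TPO promoter activity; plate controls were median of neutral control wells for no effect and mitoxantrone controls for full effect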
An asterisk follows results filed as active; i = inactive; ? = inconclusive; nt = no result given; [ ] = dose if it differs, or a comment.

SMILES	FXN GAA850 act	EWS-Fli block	F508del corr	Env fusion inh	PAX8 reporter
O=C(C[C@H]1CC[C@H](NC(=O)c2ccncc2)[C@@H](CO)O1)NCc1ccncn1	nt	-2	0	nt	nt
Cc1ccccc1OCC(=O)OCC(=O)NCCc1ccccc1	-1	1	15*	-1	-4
CCN(CC)CCn1c2c(c(SCC(=O)Nc3cc(OC)cc(OC)c3)nc1=O)CCC2	0	-2	1	61*	9
CCOC(=O)CCS(=O)(=O)c1nc(-c2ccccc2)cc(C(F)(F)F)n1	4	nt	nt	nt	nt
OC[C@@H]1CC[C@@H]2O[C@H](CCc3ccc(C#CCc4ccccc4)cc3)[C@@H](n3cc(-c4ccccc4)nn3)C[C@@H]2O1	nt	20	2	nt	72*
Cc1ccc(-c2cc(=O)c3cc(C)ccc3[nH]2)cc1	-4	59*	-3	-224	-1
C[C@H](CO)N1C[C@H](C)[C@@H](CN(C)Cc2ccc(Oc3ccccc3)cc2)Oc2c(NC(=O)Nc3ccc(C(F)(F)F)cc3)cccc2C1=O	nt	-9	3	0[16.7 µM]	nt
C=C1C(=O)OC2C=C(CO)C3OC3C3OC3(C)CC(OC(=O)/C(=C/C)COC(C)=O)C12 (stereo not drawn)	-14	37	-1	-93	83*
O=S(=O)(/C(=C/c1ccc(C(F)(F)F)cc1)c1nc2ccccc2[nH]1)c1ccccc1	-5	nt	nt	-127	115*
Cc1ccc[n+](CC(=O)/C=C2\N(C)c3ccccc3C2(C)C)c1	1	nt	nt	nt	39
C[C@@H]1CN([C@H](C)CO)C(=O)c2cc(NS(=O)(=O)c3cccs3)ccc2O[C@@H](C)CCCCO[C@H]1CN(C)Cc1ccc(Cl)c(Cl)c1	nt	34	0	40[16.7 µM]	75*
C[C@@H]1CN([C@@H](C)CO)C(=O)c2cccc(NS(=O)(=O)c3cccs3)c2O[C@@H]1CN(C)Cc1ccc(Cl)c(Cl)c1	nt	-7	-1	46[16.7 µM]	5
Cc1ccc(S(=O)(=O)N2CCC(=O)N(CCOCc3ccc(C(F)(F)F)cc3)CC2)cc1	1	26	2	69*	15
NC(=O)c1[nH]cnc1N=NN(CCO)Cc1ccccc1	0	-7	5	6	74*
CCC(=O)N(C)C[C@@H]1Oc2cc(/C=C/c3ccccc3)ccc2S(=O)(=O)N([C@H](C)CO)C[C@H]1C	nt	10	-7	15[16.7 µM]	nt
CCCCn1cnc2c(cnn2-c2ccc(F)cc2)c1=O	7	nt	nt	nt	nt
COc1ccc(OC)c(N/C(N)=N/c2nc(C)cc(C)n2)c1	-1	-4	8.9*	-1	16
OC[C@@H]1CC[C@@H]2O[C@H](CCc3ccc(C#CCc4ccccc4)cc3)[C@H](n3cc(-c4ccccc4)nn3)C[C@@H]2O1	nt	1	1	nt	62*
COc1ccc(N=Nc2ccc(O)c3ncccc23)cc1	4	15	-6	-266	49
O=C(C[C@H]1CC[C@H](NS(=O)(=O)c2ccccc2)[C@@H](CO)O1)N1CCN(c2ccccc2)CC1	nt	1	-5	nt	-8
O=C(CCN1CCCCC1)N[C@H]1CC[C@@H](CCn2cc(-c3cccc(F)c3)nn2)O[C@H]1CO	nt	5	-4	7[16.7 µM]	-5
CCC(=O)Nc1ccc2c(c1)C(=O)N(C)C[C@@H](OC)[C@H](C)CN(C(=O)c1ccccn1)[C@@H](C)CO2	nt	-1	1	nt	-11
Cc1cccc[n+]1CC(=O)/C=C1\N(C)c2ccccc2C1(C)C	1	75*	nt	?	40
COc1cc(OC)cc(C(=O)N2CC(=O)Nc3ccccc32)c1	-2	40	8.7*	-40	48
CN(C)CC(=O)N1[C@H](CO)[C@H](c2ccccc2-c2cccc(C(=O)N(C)C)c2)[C@@H]1C#N	nt	6	0	nt	-4
SMILES	FXN GAA850 act	EWS-Fli block	F508del corr	Env fusion inh	PAX8 reporter
COc1ccc(-c2coc3c(C(=O)NCCc4ccccc4)cccc23)c(C)c1	0	-32	0	55*	8
CN(CC(O)CON=C1c2ccccc2-c2ccccc21)S(=O)(=O)c1ccc(Br)cc1 (stereo not drawn)	0	nt	nt	16	37
Cc1onc(-c2ccccc2)c1C(=O)NCc1ccc(Cl)cc1	1	-8	1	-6	-1
O=C(NCc1cccnc1)c1cccc(NS(=O)(=O)c2ccc(Br)cc2)c1	-6	58*	4	nt	20
C[C@@H]1CN([C@H](C)CO)C(=O)c2cc(NS(=O)(=O)c3cccs3)ccc2O[C@@H](C)CCCCO[C@@H]1CN(C)Cc1ccc(Cl)c(Cl)c1	nt	-4	2	35[16.7 µM]	80*
Cc1noc(C)c1S(=O)(=O)Nc1ccc2c(c1)C(=O)N([C@@H](C)CO)C[C@H](C)[C@H](CN(C)C(=O)Cc1ccccc1)OCCCC[C@H](C)O2	nt	5	-2	4[16.7 µM]	-5
C[C@@H]1CCCCO[C@@H](CN(C)Cc2ccc(Cl)c(Cl)c2)[C@H](C)CN([C@@H](C)CO)C(=O)c2cc(NS(=O)(=O)c3cccs3)ccc2O1	nt	2	0	21[16.7 µM]	71*
CCOc1ccc2nc(SCC(=O)c3ccc(Cl)s3)sc2c1	3	nt	nt	nt	nt
O=[N+]([O-])c1ccc(/C=C/c2ccc3ccccc3n2)cc1	1	59*	-1	-238	-19
CCOc1ccc2c(CC)cc(=O)oc2c1OCC	0	-5	-3	nt	102*
CCOC(=O)c1c(CN2CCCCC2)n(C)c2cc(Br)c(OC)cc12	0	nt	nt	nt	nt
COC(=O)[C@]12CCCCC=C1N(Cc1cccc3ccccc13)C(=O)[C@H](CC(=O)N1CCN(C(=O)c3ccco3)CC1)C2	nt	0	1	26	92*
CCOC(=O)C1=C(C)NC2=C(C(=O)CCC2)C1c1cc(OC)ccc1OC (stereo not drawn)	0	0	0	nt	nt
CCCNC(=O)N1C[C@H](C)[C@@H](OC)CN(C)C(=O)c2cc(NC(=O)C3CCC3)ccc2OC[C@H]1C	nt	-13	-4	nt	nt
COCCCNC(=O)c1cccc2c(-c3ccc(OC)cc3C)coc12	-1	13	-1	nt	16
CO[C@@H]1CN(C)C(=O)c2ccc(NS(=O)(=O)c3ccc(Oc4ccccc4)cc3)cc2OC[C@@H](C)NC[C@@H]1C	nt	15	-1	56*[16.7 µM]	nt
C[C@H]1CN([C@@H](C)CO)C(=O)Cc2cc(NC(=O)CCN3CCOCC3)ccc2O[C@H]1CN(C)Cc1ccc(-c2ccccc2)cc1	nt	-13	3	6[16.7 µM]	nt
CC(C)NC(=O)N1C[C@@H]2[C@H](c3ccccc31)[C@H](CO)N2C(=O)c1ccc(F)cc1	nt	4	-1	nt	-11
CCCC(=O)Nc1ccc2c(c1)C(=O)N(C)C[C@@H](OC)[C@@H](C)CN(C)[C@@H](C)CO2	nt	-8	1	8[16.7 µM]	nt
CC(C)c1ccc(/C=C(\c2nc3ccccc3[nH]2)S(=O)(=O)c2ccccc2)cc1	-9	nt	nt	-447	87*
N#Cc1ccccc1COc1ccc(/C=C/C(=O)O)cc1	-12	58*	4	30	-6
O=C(Oc1ccc2c(c1)OCO2)c1cc2c(s1)CCC2	0	nt	nt	75*	58
CO[C@@H]1CN(C)C(=O)c2cc(NC(=O)Nc3ccc(Cl)cc3)ccc2OC[C@H](C)N(C)C[C@H]1C	nt	13	0	60*[16.7 µM]	5
O/N=C/c1ccccc1OCc1ccccc1Cl	2	nt	nt	nt	nt
CC1CCN(C(=O)C2COc3ccccc3O2)CC1 (stereo not drawn)	0	-15	16*	nt	-27
O=C1c2ccccc2C(=O)N1Cc1cnc(N2CCN(c3ccccc3)CC2)s1	-2	35	11*	-50	17
